Most compounds without a hit are left out; they make up all but 4.1% or so of the library.
RecA splice inh = Mtb RecA intein splicing inhibitors, primary screen, biochemical, fluorescence, HTS; inhibition, % (no concentration beside the values); cell-free RecA intein splicing; hit rate 0.75% among 290,000; AID 2221, 2009; Protein RecA (Mycobacterium tuberculosis (strain ATCC 25618 / H37Rv)), P9WHJ3; in the data active means inhibition above about 30%;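 further: 0% = vehicle wells and 100% = reference inhibitor control wells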
GDH-TPI inh = GDH-TPI coupling enzyme inhibitors, primary screen, artefact control for M. tuberculosis FBA inhibitor project, biochemical, absorbance, full deck; GDH-TPI coupled enzyme counterscreen, NADH absorbance; inhibition, % at 4.8 µM; hit rate 1.2% among 360,000; AID 588335, 2011; in the data active means inhibition above about 30%;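 further: 0% = DMSO wells and 100% = wells lacking the enzyme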
Mtb UGM inh = M. tuberculosis UGM enzyme inhibitors, primary screen, biochemical, fluorescence polarization, single point; AID 504406, 2011; purified UGM, fluorescence polarization probe displacement; inhibition, % at 10 µM; hit rate 0.06% among 320,000; in the data active means inhibition above about 10%, passing the limit was not always enough
Target sequence (P9WIQ1 whole entry, looked up): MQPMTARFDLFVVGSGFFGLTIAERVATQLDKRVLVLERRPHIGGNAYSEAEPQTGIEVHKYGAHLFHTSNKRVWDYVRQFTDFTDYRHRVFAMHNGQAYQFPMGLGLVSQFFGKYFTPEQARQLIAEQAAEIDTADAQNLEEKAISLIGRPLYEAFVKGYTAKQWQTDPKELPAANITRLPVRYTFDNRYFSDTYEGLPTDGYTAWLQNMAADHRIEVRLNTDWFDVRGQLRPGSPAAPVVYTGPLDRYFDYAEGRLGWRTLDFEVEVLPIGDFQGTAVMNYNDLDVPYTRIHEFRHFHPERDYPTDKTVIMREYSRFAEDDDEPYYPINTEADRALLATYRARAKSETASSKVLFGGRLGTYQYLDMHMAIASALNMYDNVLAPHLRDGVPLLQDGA
Vc quorum ag-1 = inducers of Vibrio cholerae quorum light production without autoinducers, primary screen, BH1578 luxS cqsA deficient, single point; V. cholerae BH1578 lux reporter, luminescence, 6 h; hit rate 0.16% among 350,000; activation, % at 18.7 µM; AID 588436, 2011; in the data active means activation mostly above about 9.7%, no sharp cut-off
FBA Mtb inh = Mtb FBA enzyme inhibitors, primary screen, biochemical, fluorescence, strain H37Rv. hit rate 2.3% among 360,000. inhibition, % at 1 µM. purified M. tuberculosis FBA, fluorescence read-out; in the data active means inhibition above about 27%;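 further: 0% = vehicle and 100% = reference inhibitor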
Rv3671c inh = Rv3671c serine protease inhibitors, primary screen, biochemical, fluorescence polarization, M. tuberculosis H37Rv | P9WHR9 | AID 2606, 2010 | inhibition, % at 5.96 µM | hit rate 0.048% among 320,000; in the data active means inhibition above about 38%;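 further: extracellular domain of Rv3671c used as enzyme; 0% = enzyme with DMSO and 100% = no enzyme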
Vc quorum ag-2 = V. cholerae lux activation without autoinducers – BH1578 luxS cqsA deficient, cherry-pick, plate reader, dose response; shares compounds with Vc quorum ag-1; V. cholerae BH1578 lux reporter, luminescence, 6 h; activation, % at 50 µM; 620 tested, under 10 active; AID 602243, 2012; call rule not given here
HeLa tox = HeLa cell cytotoxicity, dose response, cytotoxicity control, 24 h, dry powder; shares compounds with Vc quorum ag-1; HeLa viability, CellTiter-Glo ATP luminescence; activity change, negative = cytotoxicity, % at 35 µM; 25 tested, under 10 active; AID 624140, 2012;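 active means signal drop with fitted half-maximal concentration at or below twice the highest valid dose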
* = called active by the depositor; i = inactive; x = not tested or not shown; + = active, no number.

SMILES	RecA splice inh	GDH-TPI inh	Mtb UGM inh	Vc quorum ag-1	FBA Mtb inh	Rv3671c inh	Vc quorum ag-2	others
CCc1noc(C)c1C(=O)N1CCCSC1=Nc1ccccc1C(C)C	6	6	-1	i	6	-2	x
O=C(Cc1ccc2c(c1)CCCC2)Nc1ccccc1Br	8	8	-1	427*	0	-13	28
CC(C)OC(=O)CSc1nnc(SCc2cccc3ccccc23)s1	7	0	-3	29*	3	3	0
Cc1cccc(OCc2nnc(SCC(=O)c3c(N)n(C4CC4)c(=O)[nH]c3=O)o2)c1	x	-3	x	i	6	x	x
CCOc1ccc2nc(SCC(=O)NC(=O)NCc3ccco3)[nH]c2c1	-1	-3	3	32*	1	-2	0
CN(Cc1nc2ccccc2n1C)C(=O)c1ccco1	-1	5	1	12	-1	3	0
CCc1nc2ccc(C(=O)NCCC(C)C)cn2c1N(CC)CCOC	x	9	x	0	0	x	x
CN(CC(=O)Nc1ccc(F)c(F)c1F)C(=O)C1CCC1	-3	3	1	25*	0	-4	3
Cc1sc(N)nc1-c1ccc(Oc2ccccc2)cc1	8	15	-1	46*	4	9	66
COc1ccc(Cl)cc1S(=O)(=O)NC(C)C(=O)NCCCn1ccnc1 (configuration not stated)	0	-2	0	14	-3	7	0
O=[N+]([O-])c1ccc(N2CCOCC2)c2c1no[n+]2[O-]	x	16	x	35*	-6	x	1
COc1ccc(S(=O)(=O)N2CCOCC2)cc1NC(=O)CSc1nnc(C2CC2)n1C1CC1	x	3	-1	41*	1	0	1
Clc1ccc(C=NN2CCCCCC2)cc1Cl	x	8	x	i	2	x	x
COc1ccc(-n2c(COc3ccccc3)nnc2SCc2ccc(C#N)cc2)cc1	13	-8	1	12	0	-4	0
CC(C)n1c(O)c(N=NC(=O)CNC(=O)Cc2ccc(Cl)cc2)c2ccccc21	-3	29	1	i	-3	-4	x
Cc1c(NS(=O)(=O)c2cc(C(=O)NCC3CCCO3)cc(Cl)c2Cl)c(=O)n(-c2ccccc2)n1C (configuration not stated)	-2	-1	0	i	0	7	x
Cc1ccc(C(C)c2c(C)c([N+](=O)[O-])cc(C)c2[N+](=O)[O-])cn1 (configuration not stated)	2	-1	-3	0	0	1	x
Cc1csc(NC(=O)c2cc(C)oc2C)n1	1	0	-2	0	0	0	x
O=C(c1cc2ccccc2cc1O)N1CCN(c2ccccc2O)CC1	-3	-5	-3	12	-1	-4	0
Cc1ccc2cc3c(NC(=O)c4ccco4)nn(C)c3nc2c1	-115	5	-1	x	8	-4	x	HeLa tox=-1
CCOc1ccc(Nc2ccc3nonc3c2[N+](=O)[O-])cc1	5	12	1	+	-1	6	i	HeLa tox=17
C/C(=N\Nc1ccc(Cl)c(C(=O)O)c1)c1cccc2ccccc12	2	16	4	i	-1	1	x
CCOC(=O)c1c(NC(=O)COC(=O)Cc2c[nH]c3ccccc23)sc(C(=O)N(C)C)c1C	-3	4	3	12	3	-14	0
CC1CCCN(C(=O)c2ccc3c(=O)n(Cc4ccc5c(c4)OCO5)c(=S)[nH]c3c2)C1 (configuration not stated)	0	11	0	2	1	-5	4
CCCCn1nnnc1NCc1ccc(N(CC)CC)cc1	-5	1	0	366*	-4	-1	i
SMILES	RecA splice inh	GDH-TPI inh	Mtb UGM inh	Vc quorum ag-1	FBA Mtb inh	Rv3671c inh	Vc quorum ag-2	others
O=S(=O)(Nc1nc2c(s1)CCCC2)c1ccc(F)cc1	1	-7	2	0	1	-4	x
CCCCCCCCOC(=O)C(NC(=O)CCC(=O)Nc1ccc(S(N)(=O)=O)cc1)C(O)c1ccccc1 (configuration not stated)	-1	1	-1	17*	4	-19	0
O=C(NCCC(=O)N1CCN(c2ccc(F)cc2)CC1)c1ccco1	x	-4	x	12	-1	x	100
COC(=O)[C@H]1C[C@H](C(=O)O)[C@@H](C)C1(C)C	x	-1	-1	25	-3	0	0
Cc1nc(NC(=O)c2ccco2)sc1C(=O)O	0	12	-1	0	2	3	x
CCOC(=O)C1CCCc2c1[nH]c1c(C(=O)O)cccc21 (configuration not stated)	-1	9	2	12	4	-3	1
COc1ccccc1-c1nc(C#N)c(N2CCN(c3ccccc3)CC2)o1	12	3	3	0	6	-2	x
Cc1cc2oc(=O)cc(CN3CCC(C)CC3)c2cc1Cl	4	0	2	26*	1	-22	4
CCC(C)Cn1c(S(=O)(=O)O)nc2ccccc21 (configuration not stated)	1	-5	0	24	-1	1	0
O=C(c1cc2cc(Cl)ccc2oc1=O)N1CCOCC1	0	10	0	8	2	-4	4
Cc1ccc(C)c(-n2c(Cc3cccs3)n[nH]c2=S)c1	0	3	1	13	0	-2	0
CCCC(C)C(=O)Nc1ncc(S(=O)(=O)c2ccc([N+](=O)[O-])cc2)s1 (configuration not stated)	-3	2	-3	i	3	7	x
O=C(O)c1ccccc1Nc1ccccc1C(=O)O	-2	19	x	0	2	-5	x
O=C(NCC(F)(F)F)Nc1ncccn1	-2	-2	-2	15*	2	-2	2
CC(OC(=O)c1ccc(-n2cnnn2)cc1)C(=O)N(C)c1ccccc1 (configuration not stated)	x	0	x	14	-1	x	1
Cc1cc(OC(F)F)ccc1NC(=S)NCCc1ccccc1	5	5	2	12	-2	-3	0
Cc1ccc(C)c(N(C(=O)Cn2nnc(-c3cccs3)n2)C(C(=O)NC2CC2)c2ccc(C)o2)c1 (configuration not stated)	0	9	0	829*	4	1	2
Cc1ccccc1OCC(=O)OCC(=O)N1CCCc2ccccc21	3	-1	-3	14	-2	-8	0
